The values that follow come from ChEMBL document CHEMBL1961873, “Compounds: GSK PKIS; Assays: Nanosyn kinase panel” (2012).

What is called inhibition is the drop in the measured response relative to a control, in per cent.

Test [1] concerns the target T1, Inhibitor of nuclear factor kappa-B kinase subunit epsilon (Homo sapiens) (UniProt Q14164).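 Further: reported values are averaged percent inhibition figures against human IKKε.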
T1 sequence (whole entry): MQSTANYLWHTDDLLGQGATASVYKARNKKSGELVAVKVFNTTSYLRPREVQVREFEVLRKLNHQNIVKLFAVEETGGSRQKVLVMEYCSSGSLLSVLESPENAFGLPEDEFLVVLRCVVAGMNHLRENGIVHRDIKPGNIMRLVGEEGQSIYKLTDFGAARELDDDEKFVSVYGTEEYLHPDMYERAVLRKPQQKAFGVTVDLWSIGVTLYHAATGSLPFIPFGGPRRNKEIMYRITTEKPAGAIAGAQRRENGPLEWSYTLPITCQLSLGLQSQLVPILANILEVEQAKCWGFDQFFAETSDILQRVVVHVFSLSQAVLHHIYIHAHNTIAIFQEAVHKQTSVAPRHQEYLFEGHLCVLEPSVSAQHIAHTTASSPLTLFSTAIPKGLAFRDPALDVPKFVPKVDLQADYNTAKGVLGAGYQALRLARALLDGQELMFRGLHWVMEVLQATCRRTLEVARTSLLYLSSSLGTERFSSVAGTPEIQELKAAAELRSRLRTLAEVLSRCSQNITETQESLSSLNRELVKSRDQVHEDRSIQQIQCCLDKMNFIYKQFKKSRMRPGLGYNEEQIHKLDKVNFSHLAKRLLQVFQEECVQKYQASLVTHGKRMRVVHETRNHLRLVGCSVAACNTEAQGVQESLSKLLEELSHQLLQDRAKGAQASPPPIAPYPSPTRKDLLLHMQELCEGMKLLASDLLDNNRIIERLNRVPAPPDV
The note with it: at 1 µM.

Test [2] addresses T2, Serine/threonine-protein kinase Nek1 (Homo sapiens) (UniProt Q96PY6).
T2 sequence (whole entry): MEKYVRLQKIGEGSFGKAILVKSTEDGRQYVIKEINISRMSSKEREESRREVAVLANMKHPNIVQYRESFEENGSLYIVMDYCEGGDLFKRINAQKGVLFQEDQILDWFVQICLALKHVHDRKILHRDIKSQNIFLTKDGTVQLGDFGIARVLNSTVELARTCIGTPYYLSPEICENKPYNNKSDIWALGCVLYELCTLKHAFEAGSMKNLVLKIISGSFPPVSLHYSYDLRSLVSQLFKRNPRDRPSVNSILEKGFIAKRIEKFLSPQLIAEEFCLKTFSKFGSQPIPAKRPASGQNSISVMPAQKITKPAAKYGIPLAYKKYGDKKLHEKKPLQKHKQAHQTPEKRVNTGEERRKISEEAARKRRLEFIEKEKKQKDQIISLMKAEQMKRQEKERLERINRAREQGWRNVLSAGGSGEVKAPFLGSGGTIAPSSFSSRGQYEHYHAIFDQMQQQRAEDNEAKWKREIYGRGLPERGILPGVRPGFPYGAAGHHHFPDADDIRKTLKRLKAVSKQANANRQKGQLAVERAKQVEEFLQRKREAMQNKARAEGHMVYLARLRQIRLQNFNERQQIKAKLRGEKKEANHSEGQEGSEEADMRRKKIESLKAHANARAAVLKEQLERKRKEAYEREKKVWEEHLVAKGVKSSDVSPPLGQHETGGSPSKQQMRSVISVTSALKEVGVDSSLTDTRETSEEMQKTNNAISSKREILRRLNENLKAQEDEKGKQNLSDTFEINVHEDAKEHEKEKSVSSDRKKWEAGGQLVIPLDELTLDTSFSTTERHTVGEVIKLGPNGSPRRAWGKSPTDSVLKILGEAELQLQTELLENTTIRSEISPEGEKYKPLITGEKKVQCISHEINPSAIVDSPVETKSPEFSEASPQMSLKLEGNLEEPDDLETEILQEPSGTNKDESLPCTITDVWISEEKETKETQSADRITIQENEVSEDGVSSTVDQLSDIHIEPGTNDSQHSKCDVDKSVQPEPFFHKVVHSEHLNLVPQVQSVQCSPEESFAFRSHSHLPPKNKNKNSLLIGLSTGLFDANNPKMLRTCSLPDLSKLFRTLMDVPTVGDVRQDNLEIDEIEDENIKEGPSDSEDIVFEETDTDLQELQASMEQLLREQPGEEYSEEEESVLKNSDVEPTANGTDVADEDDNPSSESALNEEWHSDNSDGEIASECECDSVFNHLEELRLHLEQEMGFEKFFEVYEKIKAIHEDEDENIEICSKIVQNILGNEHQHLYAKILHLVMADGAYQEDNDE
The conditions noted are these: at 0.1 µM.

For test [3], the target named is T2, Serine/threonine-protein kinase Nek1 (Homo sapiens). The conditions noted are these: at 1 µM.
Test [4] concerns the target T3, Serine/threonine-protein kinase Nek2 (Homo sapiens) (UniProt P51955).
T3 sequence (whole entry): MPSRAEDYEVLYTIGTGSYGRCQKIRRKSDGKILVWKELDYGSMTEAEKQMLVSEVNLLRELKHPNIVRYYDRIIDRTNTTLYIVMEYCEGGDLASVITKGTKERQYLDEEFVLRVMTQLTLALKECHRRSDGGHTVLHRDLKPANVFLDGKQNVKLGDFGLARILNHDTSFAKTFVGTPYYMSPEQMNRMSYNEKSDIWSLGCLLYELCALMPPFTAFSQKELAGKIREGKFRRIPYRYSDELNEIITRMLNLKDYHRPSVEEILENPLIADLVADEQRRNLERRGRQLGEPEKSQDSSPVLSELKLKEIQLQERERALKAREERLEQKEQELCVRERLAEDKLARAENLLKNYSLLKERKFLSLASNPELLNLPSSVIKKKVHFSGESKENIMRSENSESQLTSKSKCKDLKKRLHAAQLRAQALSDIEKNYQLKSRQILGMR
The conditions noted are these: at 0.1 µM.

Test [5] concerns the target T3, Serine/threonine-protein kinase Nek2 (Homo sapiens). The conditions noted are these: at 1 µM.
Test [6] has as its target Serine/threonine-protein kinase Nek6 (Homo sapiens) (UniProt Q9HC98). The note with it: at 0.1 µM.
Test [7] has the same target. The conditions noted are these: at 1 µM.
The target of test [8] is Serine/threonine-protein kinase Nek7 (Homo sapiens) (UniProt Q8TDX7). The note with it: at 0.1 µM.
For test [9] the target is unchanged. The conditions noted are these: at 1 µM.
The target of test [10] is T4, Serine/threonine-protein kinase Nek9 (Homo sapiens) (UniProt Q8TD19).
T4 sequence (whole entry): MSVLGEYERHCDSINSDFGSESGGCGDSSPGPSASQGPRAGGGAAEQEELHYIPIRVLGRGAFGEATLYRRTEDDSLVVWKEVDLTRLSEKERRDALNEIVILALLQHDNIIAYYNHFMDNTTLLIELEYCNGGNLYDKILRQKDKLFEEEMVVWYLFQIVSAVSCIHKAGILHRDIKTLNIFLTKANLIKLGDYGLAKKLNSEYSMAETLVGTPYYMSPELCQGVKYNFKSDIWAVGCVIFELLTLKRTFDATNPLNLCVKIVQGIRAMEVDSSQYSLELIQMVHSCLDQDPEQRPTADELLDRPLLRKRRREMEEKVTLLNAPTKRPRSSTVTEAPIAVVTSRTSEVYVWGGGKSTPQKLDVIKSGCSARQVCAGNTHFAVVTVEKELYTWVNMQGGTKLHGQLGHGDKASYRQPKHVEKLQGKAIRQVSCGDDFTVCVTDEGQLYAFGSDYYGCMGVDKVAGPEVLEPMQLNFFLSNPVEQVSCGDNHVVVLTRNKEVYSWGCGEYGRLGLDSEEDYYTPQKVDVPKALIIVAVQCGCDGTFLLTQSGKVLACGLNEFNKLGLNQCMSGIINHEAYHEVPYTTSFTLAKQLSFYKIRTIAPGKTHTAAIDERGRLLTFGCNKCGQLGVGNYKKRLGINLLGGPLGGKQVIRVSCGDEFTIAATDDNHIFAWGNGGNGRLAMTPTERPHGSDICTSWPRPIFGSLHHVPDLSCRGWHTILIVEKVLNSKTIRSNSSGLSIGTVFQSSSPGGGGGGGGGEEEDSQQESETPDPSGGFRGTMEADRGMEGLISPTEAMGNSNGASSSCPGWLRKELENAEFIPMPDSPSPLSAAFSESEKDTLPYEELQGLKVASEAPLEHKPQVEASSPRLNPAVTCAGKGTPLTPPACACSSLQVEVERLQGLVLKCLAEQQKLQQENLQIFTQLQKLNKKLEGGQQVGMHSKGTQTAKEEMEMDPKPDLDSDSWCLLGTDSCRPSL
The conditions noted are these: at 0.1 µM.

The target in test [11] is T4, Serine/threonine-protein kinase Nek9 (Homo sapiens). The note with it: at 1 µM.
The target of test [12] is Serine/threonine-protein kinase PLK1 (Homo sapiens) (UniProt P53350). The note with it: at 0.1 µM.
For test [13] the target is unchanged. The conditions noted are these: at 1 µM.
The target in test [14] is T5, Dual specificity protein kinase TTK (Homo sapiens) (UniProt P33981).
T5 sequence (whole entry): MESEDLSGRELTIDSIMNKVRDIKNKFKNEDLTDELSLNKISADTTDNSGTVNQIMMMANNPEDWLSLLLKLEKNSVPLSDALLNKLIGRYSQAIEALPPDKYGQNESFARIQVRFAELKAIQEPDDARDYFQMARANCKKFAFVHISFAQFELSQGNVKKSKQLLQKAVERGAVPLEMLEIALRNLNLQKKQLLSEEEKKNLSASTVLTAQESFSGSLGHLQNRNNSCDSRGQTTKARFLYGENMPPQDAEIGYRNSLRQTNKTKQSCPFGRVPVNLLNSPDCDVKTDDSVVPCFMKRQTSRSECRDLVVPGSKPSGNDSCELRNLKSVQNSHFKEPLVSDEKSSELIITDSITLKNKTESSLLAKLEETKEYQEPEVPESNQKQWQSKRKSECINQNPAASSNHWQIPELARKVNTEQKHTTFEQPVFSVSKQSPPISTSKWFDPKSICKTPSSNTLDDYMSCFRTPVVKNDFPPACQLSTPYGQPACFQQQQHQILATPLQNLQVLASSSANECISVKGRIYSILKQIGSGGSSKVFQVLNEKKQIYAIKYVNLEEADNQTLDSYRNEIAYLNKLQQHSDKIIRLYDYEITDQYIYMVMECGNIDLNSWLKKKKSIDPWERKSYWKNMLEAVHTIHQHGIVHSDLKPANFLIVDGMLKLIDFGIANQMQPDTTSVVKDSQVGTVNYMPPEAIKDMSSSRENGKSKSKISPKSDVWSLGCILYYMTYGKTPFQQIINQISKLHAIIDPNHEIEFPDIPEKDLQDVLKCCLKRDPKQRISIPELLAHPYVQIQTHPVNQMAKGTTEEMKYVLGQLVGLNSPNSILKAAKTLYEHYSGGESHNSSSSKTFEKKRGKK
The note with it: at 0.1 µM.

Test [15] deals with T6, Receptor-type tyrosine-protein kinase FLT3 (Homo sapiens), P36888 [D835Y].
T6 sequence (whole entry): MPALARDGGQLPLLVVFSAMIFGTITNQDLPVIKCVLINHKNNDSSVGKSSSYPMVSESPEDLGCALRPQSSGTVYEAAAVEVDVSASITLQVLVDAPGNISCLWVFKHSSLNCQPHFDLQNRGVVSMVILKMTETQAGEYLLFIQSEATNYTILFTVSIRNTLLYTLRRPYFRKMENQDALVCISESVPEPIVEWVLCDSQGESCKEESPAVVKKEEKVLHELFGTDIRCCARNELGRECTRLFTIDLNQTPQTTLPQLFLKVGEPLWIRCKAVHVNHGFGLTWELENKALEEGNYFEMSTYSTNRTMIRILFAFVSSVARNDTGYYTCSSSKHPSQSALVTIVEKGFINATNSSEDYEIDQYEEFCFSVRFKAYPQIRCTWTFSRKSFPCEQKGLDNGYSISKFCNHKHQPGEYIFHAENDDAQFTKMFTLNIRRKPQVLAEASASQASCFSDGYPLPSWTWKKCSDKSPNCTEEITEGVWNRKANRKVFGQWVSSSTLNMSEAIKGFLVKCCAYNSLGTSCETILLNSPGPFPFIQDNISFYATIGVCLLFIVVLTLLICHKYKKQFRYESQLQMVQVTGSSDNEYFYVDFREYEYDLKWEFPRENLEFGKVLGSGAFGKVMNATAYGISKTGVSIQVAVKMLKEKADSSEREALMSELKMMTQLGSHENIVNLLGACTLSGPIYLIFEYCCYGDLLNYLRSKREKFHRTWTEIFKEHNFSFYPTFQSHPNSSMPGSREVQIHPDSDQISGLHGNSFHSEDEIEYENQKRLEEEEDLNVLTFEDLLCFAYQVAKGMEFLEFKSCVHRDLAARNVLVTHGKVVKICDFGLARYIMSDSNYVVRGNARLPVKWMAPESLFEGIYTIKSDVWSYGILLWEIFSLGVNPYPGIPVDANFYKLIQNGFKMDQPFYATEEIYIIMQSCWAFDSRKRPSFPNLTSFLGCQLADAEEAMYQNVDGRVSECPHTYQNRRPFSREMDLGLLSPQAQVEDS
The conditions noted are these: at 1 µM.

The target in test [16] is Vascular endothelial growth factor receptor 3 (Homo sapiens) (UniProt P35916). The note with it: at 0.1 µM.
Test [17] has the same target. The note with it: at 1 µM.
Test [18] has as its target Macrophage colony-stimulating factor 1 receptor (Homo sapiens) (UniProt P07333). The conditions noted are these: at 0.1 µM.
Test [19] shares this target. The note with it: at 1 µM.
Test [20] deals with Tyrosine-protein kinase Fyn (Homo sapiens) (UniProt P06241). The conditions noted are these: at 0.1 µM.
Tyrosine-protein kinase Fyn (Homo sapiens), sequence (P06241 2-537 limits assumed): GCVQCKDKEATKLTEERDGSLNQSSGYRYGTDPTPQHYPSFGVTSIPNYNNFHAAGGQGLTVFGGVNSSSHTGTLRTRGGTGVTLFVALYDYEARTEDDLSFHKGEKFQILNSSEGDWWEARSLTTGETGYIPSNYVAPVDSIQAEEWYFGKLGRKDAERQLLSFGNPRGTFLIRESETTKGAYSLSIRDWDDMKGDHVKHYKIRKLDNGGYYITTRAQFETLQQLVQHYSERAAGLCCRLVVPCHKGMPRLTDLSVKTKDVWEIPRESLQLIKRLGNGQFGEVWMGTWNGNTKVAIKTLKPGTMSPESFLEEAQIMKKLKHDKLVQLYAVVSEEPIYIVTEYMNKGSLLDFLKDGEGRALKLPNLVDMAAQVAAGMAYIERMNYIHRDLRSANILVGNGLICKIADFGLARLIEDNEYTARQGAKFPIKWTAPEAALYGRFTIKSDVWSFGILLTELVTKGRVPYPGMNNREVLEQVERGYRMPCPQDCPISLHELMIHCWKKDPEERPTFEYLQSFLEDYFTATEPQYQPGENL

Vascular endothelial growth factor receptor 3 (Homo sapiens), sequence (P35916 whole entry): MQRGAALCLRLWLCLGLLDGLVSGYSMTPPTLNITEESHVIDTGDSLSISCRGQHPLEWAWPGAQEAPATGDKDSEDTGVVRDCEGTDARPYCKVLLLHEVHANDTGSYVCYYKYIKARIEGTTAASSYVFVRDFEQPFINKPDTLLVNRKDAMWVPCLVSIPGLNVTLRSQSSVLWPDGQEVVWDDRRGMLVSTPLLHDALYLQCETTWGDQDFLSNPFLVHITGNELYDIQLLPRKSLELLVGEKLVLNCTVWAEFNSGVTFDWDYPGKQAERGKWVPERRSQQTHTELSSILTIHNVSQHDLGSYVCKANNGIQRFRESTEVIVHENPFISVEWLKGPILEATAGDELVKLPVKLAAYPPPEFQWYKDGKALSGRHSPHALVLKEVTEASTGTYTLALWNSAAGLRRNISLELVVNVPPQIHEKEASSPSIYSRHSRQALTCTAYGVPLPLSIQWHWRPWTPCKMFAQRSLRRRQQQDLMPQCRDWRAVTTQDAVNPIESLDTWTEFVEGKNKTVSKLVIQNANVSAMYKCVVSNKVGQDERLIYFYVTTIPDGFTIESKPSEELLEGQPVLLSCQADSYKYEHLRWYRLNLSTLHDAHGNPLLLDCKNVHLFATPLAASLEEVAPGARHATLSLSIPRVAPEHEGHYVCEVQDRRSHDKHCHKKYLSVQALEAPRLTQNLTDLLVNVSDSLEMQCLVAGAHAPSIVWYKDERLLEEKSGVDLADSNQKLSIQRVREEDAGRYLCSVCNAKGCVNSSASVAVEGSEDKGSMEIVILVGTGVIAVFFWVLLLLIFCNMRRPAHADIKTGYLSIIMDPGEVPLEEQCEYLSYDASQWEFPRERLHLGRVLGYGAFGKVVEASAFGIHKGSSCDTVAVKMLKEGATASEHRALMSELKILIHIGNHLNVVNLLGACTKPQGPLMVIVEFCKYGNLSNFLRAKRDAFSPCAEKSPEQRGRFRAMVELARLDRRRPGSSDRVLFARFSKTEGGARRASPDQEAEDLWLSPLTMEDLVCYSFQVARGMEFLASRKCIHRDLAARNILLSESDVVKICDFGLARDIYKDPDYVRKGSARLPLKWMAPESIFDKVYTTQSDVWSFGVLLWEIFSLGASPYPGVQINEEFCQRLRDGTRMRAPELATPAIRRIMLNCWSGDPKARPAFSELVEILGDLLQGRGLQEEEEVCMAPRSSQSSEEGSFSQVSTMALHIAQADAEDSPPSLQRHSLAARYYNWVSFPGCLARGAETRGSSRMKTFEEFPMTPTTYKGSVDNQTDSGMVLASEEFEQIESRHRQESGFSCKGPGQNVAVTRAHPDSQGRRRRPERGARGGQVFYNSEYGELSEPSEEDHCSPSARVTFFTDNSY
Macrophage colony-stimulating factor 1 receptor (Homo sapiens), sequence (P07333 whole entry): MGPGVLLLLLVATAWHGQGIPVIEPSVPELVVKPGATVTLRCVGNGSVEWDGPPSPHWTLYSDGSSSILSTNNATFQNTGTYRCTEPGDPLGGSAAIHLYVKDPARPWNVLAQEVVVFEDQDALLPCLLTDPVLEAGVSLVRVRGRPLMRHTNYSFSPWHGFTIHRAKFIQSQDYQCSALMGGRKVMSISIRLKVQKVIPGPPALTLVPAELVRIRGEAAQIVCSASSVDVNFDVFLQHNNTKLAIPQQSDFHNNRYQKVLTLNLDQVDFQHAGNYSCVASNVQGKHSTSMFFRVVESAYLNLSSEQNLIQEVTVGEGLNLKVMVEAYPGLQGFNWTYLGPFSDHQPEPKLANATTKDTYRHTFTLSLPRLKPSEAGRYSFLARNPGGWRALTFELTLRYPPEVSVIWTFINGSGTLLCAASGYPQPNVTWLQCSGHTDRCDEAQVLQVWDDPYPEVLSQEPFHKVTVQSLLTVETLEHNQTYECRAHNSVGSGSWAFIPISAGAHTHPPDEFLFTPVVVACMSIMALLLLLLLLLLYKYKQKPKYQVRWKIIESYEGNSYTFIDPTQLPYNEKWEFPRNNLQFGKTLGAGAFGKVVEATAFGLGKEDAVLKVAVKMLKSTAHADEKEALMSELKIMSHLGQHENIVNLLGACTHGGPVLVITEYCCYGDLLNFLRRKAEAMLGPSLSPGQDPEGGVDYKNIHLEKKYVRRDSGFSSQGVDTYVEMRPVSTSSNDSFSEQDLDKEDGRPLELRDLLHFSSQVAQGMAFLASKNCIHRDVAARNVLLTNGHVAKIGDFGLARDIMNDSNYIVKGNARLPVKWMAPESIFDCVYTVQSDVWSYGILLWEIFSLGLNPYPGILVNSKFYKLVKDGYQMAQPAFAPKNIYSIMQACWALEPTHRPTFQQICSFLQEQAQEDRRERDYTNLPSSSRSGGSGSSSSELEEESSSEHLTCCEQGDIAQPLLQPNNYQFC
Serine/threonine-protein kinase Nek6 (Homo sapiens), sequence (Q9HC98 whole entry): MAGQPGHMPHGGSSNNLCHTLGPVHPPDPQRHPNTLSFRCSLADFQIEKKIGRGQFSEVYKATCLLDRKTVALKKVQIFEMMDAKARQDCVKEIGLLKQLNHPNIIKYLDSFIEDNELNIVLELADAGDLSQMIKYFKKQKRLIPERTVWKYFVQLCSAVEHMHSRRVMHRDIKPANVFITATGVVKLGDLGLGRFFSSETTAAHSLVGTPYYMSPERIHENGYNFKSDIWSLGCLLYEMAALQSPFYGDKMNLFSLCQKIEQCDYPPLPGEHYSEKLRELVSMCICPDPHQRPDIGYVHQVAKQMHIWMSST
Serine/threonine-protein kinase PLK1 (Homo sapiens), sequence (P53350 whole entry): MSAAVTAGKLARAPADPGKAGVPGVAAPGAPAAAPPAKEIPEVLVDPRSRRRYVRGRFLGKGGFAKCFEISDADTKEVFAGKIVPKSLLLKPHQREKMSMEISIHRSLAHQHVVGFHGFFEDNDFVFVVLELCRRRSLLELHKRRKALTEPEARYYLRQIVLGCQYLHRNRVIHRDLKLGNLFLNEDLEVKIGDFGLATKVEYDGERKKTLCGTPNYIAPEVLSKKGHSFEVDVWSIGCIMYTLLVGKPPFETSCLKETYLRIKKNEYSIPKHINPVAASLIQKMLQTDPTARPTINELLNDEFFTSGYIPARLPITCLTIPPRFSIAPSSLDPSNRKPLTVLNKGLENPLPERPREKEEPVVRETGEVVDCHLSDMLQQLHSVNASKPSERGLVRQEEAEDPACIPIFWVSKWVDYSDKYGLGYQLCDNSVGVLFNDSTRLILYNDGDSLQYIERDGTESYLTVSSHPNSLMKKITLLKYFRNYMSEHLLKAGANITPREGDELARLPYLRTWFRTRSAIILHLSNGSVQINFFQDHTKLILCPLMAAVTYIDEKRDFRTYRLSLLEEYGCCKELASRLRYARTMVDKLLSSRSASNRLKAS
Serine/threonine-protein kinase Nek7 (Homo sapiens), sequence (Q8TDX7 whole entry, looked up): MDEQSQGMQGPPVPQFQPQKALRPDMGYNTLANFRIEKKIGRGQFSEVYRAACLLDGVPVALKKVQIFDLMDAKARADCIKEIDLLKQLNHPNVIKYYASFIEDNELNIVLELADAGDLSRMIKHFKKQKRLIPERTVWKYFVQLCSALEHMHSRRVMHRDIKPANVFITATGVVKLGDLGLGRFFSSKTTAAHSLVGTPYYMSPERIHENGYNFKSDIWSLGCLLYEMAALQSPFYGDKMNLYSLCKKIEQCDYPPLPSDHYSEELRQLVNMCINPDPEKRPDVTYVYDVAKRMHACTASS

As to `Cc1ccc(O)cc1Nc1ccnc2ccc(S(C)(=O)=O)cc12`, the inhibition in test [1] amounted to 6.97%; in test [2], 2.87%; in test [3], 5.3%; in test [4], 5.76%; in test [5] it was 4.61%; in test [6] it was 1.23%. The inhibition came out at 4.89% in test [7]; 5.32% in test [8]; 4.35% in [9]; 4.3% in test [10]; 7.62% in test [11]; 4.22% in test [12]. Also, the inhibition in [13] was 2.78%; in test [14], 8.17%; in [15], -0.22%; in test [16], 21.3%; in test [17], 68.8%; in [18], 5.71%. Also, the inhibition in test [19] was found to be 15.8%; in test [20], 92.4%.
